Screening data (PubChem BioAssay)
VDR inhibitor – vitamin D3 receptor (human) inhibition; P11473; VDR-SRC2-3 peptide fluorescence polarization, 2 h; Potency, µM, without a hit: max response, negative = inhibition, most hits filed as inhibitors; 400,000 tested, 0.93% active
Target sequence (P11473 whole entry, looked up): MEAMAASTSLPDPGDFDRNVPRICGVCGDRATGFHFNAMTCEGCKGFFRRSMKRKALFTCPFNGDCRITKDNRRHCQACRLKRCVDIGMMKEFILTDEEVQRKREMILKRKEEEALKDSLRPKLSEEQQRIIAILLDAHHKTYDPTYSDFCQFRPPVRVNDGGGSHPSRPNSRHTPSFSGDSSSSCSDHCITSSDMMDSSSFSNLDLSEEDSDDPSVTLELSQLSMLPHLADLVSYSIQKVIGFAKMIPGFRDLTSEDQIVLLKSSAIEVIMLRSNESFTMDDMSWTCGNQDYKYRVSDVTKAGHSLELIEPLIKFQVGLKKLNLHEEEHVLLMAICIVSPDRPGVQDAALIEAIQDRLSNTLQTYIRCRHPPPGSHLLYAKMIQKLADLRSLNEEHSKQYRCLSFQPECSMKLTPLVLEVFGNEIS
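FP read-out; VDR + SRC2-3 coactivator peptide; 23 nl compound by pintool; 2 h RT incubation; reagents held at 4 deg C, protected from light.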
Sfp inh – Sfp phosphopantetheinyl transferase inhibition. Q9F4F7. Biochemical Sfp PPTase activity, qHTS. Potency, µM, without a hit: largest response in the series, negative = inhibition, usual class: inhibitors. 310,000 tested, 3.5% active. AID 1490;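 also: the enzyme is Sfp with the accession as filed and its product quenches rhodamine fluorescence; 0% = enzyme reaction without inhibitor and -100% = no enzyme wells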
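Buffer: 50 mM Hepes-Na pH 7.6, 10 mM MgCl2, 0.01% Nonidet P-40, 0.01% BSA. Enzyme 15 nM, pre-exposed to compound 15 min; substrates then added and fluorescence change tracked over 30 min.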
Tau fibril FP – tau fibrillization inhibition (FP); Potency, µM (top dose mostly 57.7 µM), inactives show at the highest dose activity, negative = inhibition, usual class: inhibitors; K18 P301L tau heparin fibrillization, Alexa594 FP, 6 h; 280,000 tested, 0.39% active; also: nearly all actives have a fitted effect of over 55% in size
Target sequence (P10636 561-689 P618L limits assumed): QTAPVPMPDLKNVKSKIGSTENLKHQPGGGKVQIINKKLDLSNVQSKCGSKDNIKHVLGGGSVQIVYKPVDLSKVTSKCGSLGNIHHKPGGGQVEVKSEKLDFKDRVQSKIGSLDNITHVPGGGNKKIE
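Human K18 P301L fragment (15 uM unlabeled plus 0.24 uM Alexa 594-labeled) in 100 mM sodium acetate pH 7 with compound, aggregation induced by 20 uM heparin for 6 hr at 37 C. ThT (30 uM) added for 1 hr, then Alexa 594 FP read.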
Tau fluor counter – counter-screen for tau fibril formation inhibitors. tau K18 P301L Alexa594 fluorescence, heparin fibrillization. Potency, µM (doses to about 57.7 µM), inactives show top-dose activity change, negative = decrease. 280,000 tested, 0.93% active. AID 1463; also: nearly all actives have a fitted effect of over 55% in size
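Human K18 P301L tau (15 uM unlabeled plus 0.24 uM Alexa 594-labeled, final) in 100 mM sodium acetate pH 7 was mixed with compound and 20 uM heparin and incubated 6 hr at 37 C.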
Tau fibril ThT – tau fibrillization inhibition (ThT binding); AID 1460; recombinant tau K18 P301L (four-repeat tau fragment), heparin-induced fibrillization, ThT fluorescence; P10636; Potency, µM (series often up to 57.4 µM), inactives show at the highest dose activity, negative = inhibition, hits mostly inhibitors; 270,000 tested, 2.1% active; also: nearly all actives have a fitted effect of over 55% in size
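In this qHTS, human K18 P301L tau is incubated with compound and heparin for 6 hr at 37 C, and Thioflavin T fluorescence then reports fibril load.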
PLK1 PBD block – inhibitors of human PLK1 polo-box domain binding | P53350 | Plk1 PBD binding of FITC phosphopeptide, fluorescence polarization | Potency, µM, without a hit: max response, negative = inhibition, usual class: inhibitors | 360,000 tested, 2.8% active | AID 720504; also: series mostly up to about 57 µM; nearly all actives have a fitted effect of over 65% in size
Active calls of the source: *; ! = not confirmed by another sample; [ ] = dose if it differs, or a comment. Sampled rows, rich in hits. Any-hit rate of the full collection: about 6%. Calls follow the shape of the dose curve; as a rule, active = well fitted curve in the direction sought with a large enough effect; inconclusive = small, poorly fitted or top-dose-only effect, or another doubt; inactive = no such curve, though single readings can be large; an effect the other way counts as inactive or inconclusive. Unless noted, % is scaled to controls: 0 for no effect and ±100 for the full control effect; potency is read from the fitted curve at half-maximal effect.

Screening FC(F)(F)c1nc(=S)c2ccccc2[nH]1 returned VDR inhibitor inconclusive, Sfp inh 20µM*, Tau fibril FP -18%, Tau fluor counter -2%, Tau fibril ThT inconclusive and PLK1 PBD block 21µM*.
Screening Cc1ccsc1C1C=C(c2cccc(Br)c2)Nc2ncnn21 (centres undefined) returned VDR inhibitor -5%, Sfp inh 45µM*, Tau fibril FP -3%, Tau fluor counter -3%, Tau fibril ThT -7% and PLK1 PBD block -29%.
Screening N#CC1=C(S)N(c2ccc(F)cc2)C(c2ccco2)NC1=O (centres undefined) returned VDR inhibitor inconclusive, Sfp inh 22µM*, Tau fibril FP inconclusive, Tau fluor counter -16%, Tau fibril ThT 40µM* and PLK1 PBD block inconclusive.
For O=S(=O)(c1ccc(Br)cc1)c1nnn2c1nc(NCc1cccs1)c1sccc12 the results were VDR inhibitor 10%, Tau fibril FP inconclusive, Tau fluor counter -12% and Tau fibril ThT 9%.
Screening C[C@H](N)CCCP(=O)(O)O returned VDR inhibitor 4%, Sfp inh inconclusive, Tau fibril FP -3%, Tau fluor counter -1% and Tau fibril ThT 2%.
For O=C1/C(=C/c2ccc([N+](=O)[O-])cc2)CCc2ccccc21 the results were Sfp inh 15%, Tau fibril FP -4%, Tau fluor counter -22% and Tau fibril ThT inconclusive.
O=C(O)c1ccccc1C(=O)N1N=C2/C(=C/c3cccc([N+](=O)[O-])c3)CCCC2C1c1cccc([N+](=O)[O-])c1 (centres undefined) was read as VDR inhibitor -4%, Sfp inh -16%, Tau fibril FP -3%, Tau fluor counter -6%, Tau fibril ThT inconclusive and PLK1 PBD block 67µM*.
COc1ccc(NC(=O)NC23CC4(C)CC(C)(CC(C)(C4)C2)C3)cc1OC was read as VDR inhibitor -9%, Sfp inh 25%, Tau fibril FP 4%, Tau fluor counter 13µM*[quencher], Tau fibril ThT inconclusive and PLK1 PBD block -14%.
CCOC(=O)C(=CNNc1cccc(Cl)c1)C(=O)OCC was read as VDR inhibitor inconclusive, Sfp inh inconclusive, Tau fibril FP inconclusive, Tau fluor counter inconclusive, Tau fibril ThT inconclusive and PLK1 PBD block 9.5µM*.
For CC(C)C1Cc2c(C#N)c(N)n(C)c(=S)c2CO1 (centres undefined) the results were VDR inhibitor -2%, Sfp inh -5%, Tau fibril FP 1%, Tau fluor counter -20%, Tau fibril ThT -19% and PLK1 PBD block -7%.
Screening O=C1CC(N2CCCCCC2)C(=O)N1c1ccc2c(c1)OCO2 (centres undefined) returned VDR inhibitor 6%, Sfp inh -28%, Tau fibril FP 10%, Tau fluor counter -3%, Tau fibril ThT inconclusive and PLK1 PBD block -3%.
`CCCCN1C(=O)C2(NNc3ccccc3O2)c2ccccc21` (centres undefined) gave VDR inhibitor -2%, Sfp inh inconclusive, Tau fibril FP -13%, Tau fluor counter 11µM*[quencher], Tau fibril ThT 11µM* and PLK1 PBD block 16%.
For COc1cc(CNc2ccccc2SC)ccc1O the results were VDR inhibitor -2%, Sfp inh 79µM*, Tau fibril FP 11%, Tau fluor counter inconclusive, Tau fibril ThT inconclusive and PLK1 PBD block inconclusive.
`Cc1ccccc1-n1c(C)cc(/C=N/Nc2ccc([N+](=O)[O-])cn2)c1C` gave VDR inhibitor -8%, Sfp inh 8%, Tau fibril FP 3%, Tau fluor counter inconclusive, Tau fibril ThT 4.5µM* and PLK1 PBD block -5%.
Screening CNC(=S)NNc1nncc2ccccc12 returned VDR inhibitor 2%, Sfp inh 22µM*, Tau fibril FP 2%, Tau fluor counter -1%, Tau fibril ThT -6% and PLK1 PBD block -1%.
Cc1c(/C=N/Nc2ccc(F)cc2)c(O)n(C)c(=O)c1C#N was read as VDR inhibitor -15%, Sfp inh -15%, Tau fibril FP inconclusive, Tau fluor counter -27%, Tau fibril ThT 14µM* and PLK1 PBD block 19µM*.
Cc1cc(O)c(CN2CCN(c3ccc(F)cc3)CC2)c2oc(=O)cc(C)c12 was read as VDR inhibitor 5%, Tau fibril FP -6%, Tau fluor counter -4% and Tau fibril ThT -5%.
COc1ccc(CN(C(=O)c2ccccc2F)C2CCS(=O)(=O)C2)cc1 (centres undefined) was read as VDR inhibitor 2%, Tau fibril FP inconclusive, Tau fluor counter -4% and Tau fibril ThT 2%.
Screening C/C(=N\NC(=O)COc1ccc([N+](=O)[O-])cc1)c1ccco1 returned VDR inhibitor -3% and PLK1 PBD block -6%.
Screening CC1=C([N+](=O)[O-])C(c2cccc(Br)c2)C2=C(N1)c1ccccc1C2=O (centres undefined) returned VDR inhibitor -16%, Sfp inh inconclusive, Tau fibril FP inconclusive, Tau fluor counter 14µM*[quencher], Tau fibril ThT 16µM* and PLK1 PBD block -7%.
`CCC(C)NC(=O)c1ccccc1NC(=O)CN1C(=O)c2cccc3cccc1c23` (centres undefined) gave VDR inhibitor 11%, Tau fibril FP 1%, Tau fluor counter -16% and Tau fibril ThT -7%.
Screening CCC(C)n1c(SCC(=O)NC2CC2)nc2ccccc2c1=O (centres undefined) returned PLK1 PBD block 3%.
For Nc1nc2ccccc2[nH]1 the results were VDR inhibitor -7%, Sfp inh 4% and PLK1 PBD block -3%.
CCc1ccccc1NC(=O)C1CCN(S(=O)(=O)c2ccc3[nH]c(=O)ccc3c2)CC1 was read as VDR inhibitor 3%, Tau fibril FP 3%, Tau fluor counter 1% and Tau fibril ThT -6%.
For CC1CCc2c(sc(NC(=S)NC(=O)c3ccccc3)c2C#N)C1 (centres undefined) the results were VDR inhibitor -6%, Sfp inh inconclusive, Tau fibril FP 3%, Tau fluor counter -21%, Tau fibril ThT inconclusive and PLK1 PBD block 24µM*.
For COc1cc(C2Nc3c(F)cccc3C3C=CCC32)cc(Br)c1OC (centres undefined) the results were VDR inhibitor 3%, Sfp inh 40µM*, Tau fibril FP -6%, Tau fluor counter inconclusive, Tau fibril ThT inconclusive and PLK1 PBD block -10%.
For CCc1cccc(NC(=O)CCS(=O)(=O)c2cc3c4c(c2)CCN4C(=O)CC3)c1 the results were VDR inhibitor 2%, Tau fibril FP -10%, Tau fluor counter -5% and Tau fibril ThT 2%.
Screening COc1ccccc1CNC(=O)c1ccc(CSc2nc3ccncc3n2Cc2cccc(F)c2)cc1 returned VDR inhibitor 7%, Tau fibril FP 5%, Tau fluor counter -13% and Tau fibril ThT 7%.
Screening CCOC(=O)c1c(C)oc2nc(C)nc(N3CCN(c4cccc(C(F)(F)F)c4)CC3)c12 returned VDR inhibitor 0%, Tau fibril FP 2%, Tau fluor counter -9% and Tau fibril ThT -18%.
Fc1ccccc1CN1CCCCCCC1 was read as VDR inhibitor -6%, Sfp inh 56µM*, Tau fibril FP 0%, Tau fluor counter 3%, Tau fibril ThT -2% and PLK1 PBD block -2%.
